Bioassay records as filed in PubChem BioAssay.
NPC1 prom act: NPC1 promoter activation. Huh7 NPC1 promoter luciferase reporter, 24 h. Potency, µM (top dose mostly 9.22 µM), for inactives: at the highest dose activation, actives largely listed as activators. 320,000 compounds, 2.4% hits. AID 485313; note: % of control where 0% means no effect; nearly all actives have a fitted effect of over 60% in size
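Luminescence from an NPC1 promoter-driven luciferase reporter in stably transfected Huh7 cells was measured after 24 h compound treatment at 37 °C, followed by 10 min ambient incubation with luciferase detection reagent.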
SMN2 splice enh: SMN2 splice variant enhancement; HEK293 SMN2-luciferase splicing reporter, luminescence, 30-36 h; Potency, µM (highest dose often 46.1 µM), without a hit: top-dose activity change, positive = activation, usual class: activators; 210,000 compounds, 2.8% hits; note: % of control where 0% means no effect; nearly all actives have a fitted effect of over 55% in size
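qHTS luciferase splicing reporter: luminescence rises when SMN2 exon 7 is included in transfected HEK293 cells. Compound exposure lasted 30-36 h at 37C, with 4.5 mM final sodium butyrate as control, followed by a ONE-Glo read.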
ELG1 DNA repair: blocks ELG1-dependent DNA repair in HEK293T cells. HEK293T ELG1-luciferase reporter, luminescence, 16 h; DNA damage induced by 5-fluorouridine. Potency, µM (titrated, usually from 46.1 µM), for inactives: at the highest dose activity change, negative = inhibition, actives largely listed as inhibitors. 330,000 compounds, 2.3% hits. AID 504467; note: % is set by controls: 0 for no effect and ±100 for the full control effect; nearly all actives have a fitted effect of over 55% in size
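Overnight (16 hr) co-exposure of 2,000 cells/well to 5-fluorouridine and compound at 37 °C preceded detection. Luciferase was quantified via ONE-Glo luminescence; loss of signal denotes inhibition.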
ELG1 genotox: inducers of genotoxicity in HEK293T ELG1-luciferase cells; HEK293T ELG1-luciferase reporter, luminescence, 16 h; Potency, µM (doses to about 46 µM), without a hit: top-dose activity change, positive = activation, usual class: activators; 330,000 compounds, 1.3% hits; note: % of control where 0% means no effect; nearly all actives have a fitted effect of over 60% in size
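ELG1-luciferase HEK293T cells, 2,000/well; compound pinned in; 16 hr, 37 °C, 5% CO2; ONE-Glo, 30 min RT; luminescence on CCD imager.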
FLuc modulator: counter-screen for miR-21 project: firefly luciferase inhibitors or activators; purified FLuc, Km substrates, luminescence inhibition; 360,000 compounds, 6.9% hits; AID 588342; Potency, µM (doses to about 57.5 µM), for the others: top-dose activity change, negative = inhibition, actives largely listed as inhibitors; P08659;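 note: plate controls were vehicle for no effect and reference inhibitor for full effect; nearly all actives have a fitted effect of over 55% in size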
Target sequence (P08659 whole entry, looked up): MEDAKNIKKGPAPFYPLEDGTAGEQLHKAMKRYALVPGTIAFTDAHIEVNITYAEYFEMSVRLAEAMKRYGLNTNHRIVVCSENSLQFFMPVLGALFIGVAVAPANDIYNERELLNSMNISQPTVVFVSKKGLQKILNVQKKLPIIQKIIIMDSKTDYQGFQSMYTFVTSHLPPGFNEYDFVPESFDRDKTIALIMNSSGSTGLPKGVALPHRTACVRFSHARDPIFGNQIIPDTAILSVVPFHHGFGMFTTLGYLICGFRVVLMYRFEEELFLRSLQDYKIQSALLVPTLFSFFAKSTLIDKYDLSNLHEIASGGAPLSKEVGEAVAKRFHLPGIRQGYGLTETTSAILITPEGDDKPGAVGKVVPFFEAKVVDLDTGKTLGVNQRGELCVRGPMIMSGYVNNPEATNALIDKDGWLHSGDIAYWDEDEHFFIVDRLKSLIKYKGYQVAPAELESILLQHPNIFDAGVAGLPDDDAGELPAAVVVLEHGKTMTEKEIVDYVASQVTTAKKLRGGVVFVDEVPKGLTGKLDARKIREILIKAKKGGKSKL
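Biochemical qHTS of compounds, final roughly 60 µM downward over six points, against 10 nM purified firefly luciferase using Km concentrations of substrates (10 uM D-luciferin, 10 uM ATP) in Tris acetate pH 7.5 buffer; luminescence output.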
Rab9 prom act: Rab9 promoter activation. AID 485297. 320,000 compounds, 2.8% hits. Huh7 Rab9 promoter-luciferase reporter, luminescence, 24 h. Potency, µM (doses to about 9.22 µM), inactives show top-dose activation, negative = inhibition, most hits filed as activators; note: % of control where 0% means no effect; nearly all actives have a fitted effect of over 60% in size
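Cells were plated at 1500 per well in reduced-serum medium with 10% FBS and left 2 h. Compound in DMSO was then added for 24 h at 37 °C. Reporter signal was read by luminescence after 10 min with luciferase detection reagent.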
An asterisk follows results filed as active; u = inconclusive; x = no result given; [ ] = another dose, or the depositor's remark. Sampled rows, rich in hits. Any-hit rate of the full collection: about 9.2%. Calls come from the whole dose curve; as a rule, active = well fitted curve in the direction sought with a large enough effect; inconclusive = small, poorly fitted or top-dose-only effect, or another doubt; inactive = no such curve, though single readings can be large; an effect the other way counts as inactive or inconclusive. Potency is the fitted concentration of half-maximal effect.

SMILES	NPC1 prom act	SMN2 splice enh	ELG1 DNA repair	ELG1 genotox	FLuc modulator	Rab9 prom act
C=CCOC(=O)C1=C(C)NC(SCC(=O)N(CC)CC)=C(C#N)C1c1ccco1 (centres undefined)	0.6%	-27.8%	8.2µM*	-11.1%	2.4%	-2.7%
Cc1ccc(-c2nc3sc4c(c3c(=O)n2N)CCCC4)cc1	1.26µM*	11.2µM*	u	u	2.13µM*	0.631µM*
Cc1cc2nc3c(c(=O)n2[nH]1)CCCC3	0.3%	26.5%	u	5.3%	-1.4%	1.2%
O=C(Nc1cccc(NC(=O)c2cccs2)c1)c1ccc(F)cc1	0.2%	x	-5.5%	-5.4%	21.3µM*	-4.3%[1.84 µM]
CN(C)C=Nc1ncc2c3ccccc3n(CCN(C)C)c2c1C#N	0.9%	-51.4%	6.51µM*	-7.6%	2.3%	2.5%
CC(=O)c1c(C)[nH]c(C(=O)NCCc2ccc(Cl)cc2)c1C	7.8%	3.7%	-0.7%	-1.6%	-18.8%	14.2%
O=C(COc1nncc2ccccc12)NCC(F)(F)F	-2.3%	0.3%	0.7%	0.1%	-0.9%	-3.5%
Fc1ccccc1C(NCCc1ccc(Cl)cc1)c1nnc(-c2ccccc2)o1 (centres undefined)	x	-9.8%	x	x	-13.3%	x
CCCCCC(=O)Nc1ccc2ccccc2c1	u	u	u	u	13.5µM*	u
COc1cccc(COC(=O)Nc2ccccc2F)c1	1.12µM*	x	u	4.11µM*	10.7µM*	2µM*
Cc1nc(C)c(-c2csc(Nc3cccc(O)c3)n2)s1	u	x	u	u	10.7µM*	u
COc1cccc(OCc2cc(C(=O)N3CCN(c4ccccc4O)CC3)no2)c1	2.82µM*	x	u	u	12µM*	3.16µM*
COc1ccc(C(=O)c2ccc(CC(=O)O)s2)cc1	-3.1%	-7.1%	15.5%	2.2%	12µM*	-2.6%
O=C(Nc1cccc(O)c1)c1ccc(C(F)(F)F)cc1	u	x	u	18.3%	12µM*	u
N#Cc1c(SCC(=O)Nc2nc3ccccc3s2)sc2c(O)cc(=O)[nH]c12	1.0%	x	u	1.4%	2.39µM*	17.4%
O=C(CSc1cccs1)Nc1ccc2ccccc2c1	u	8.9%	u	u	21.3µM*	u
Cc1cc(OCC(=O)Nc2cccc(S(=O)(=O)N3CCCCC3)c2)ccc1Cl	-2.4%	x	-13.1%	0.2%	6.75µM*	-1.6%
Cc1ccc(NC(=O)c2c(C)nn(-c3ccccc3)c2Cl)cc1	11.7%	28.2%	u	9.0%	15.1µM*	23.8%
CCOC(=O)C1CCCN(C(=O)c2cc3cc4ccc(OC)cc4nc3o2)C1 (centres undefined)	2.4%	x	25.5%	-0.1%	u	23.6%
COc1cc(C2OC(=O)c3c2ccc(OC)c3OC)ccc1O (centres undefined)	-24.4%	x	x	x	-3.1%	-3.1%
O=C(NCc1csc(-c2cccs2)n1)c1ccccc1	u	x	u	11.8%	u	23.4%
CCOC(=O)C1CCCN(c2ncnc3c2cnn3-c2ccc(OC)cc2)C1 (centres undefined)	u	11.2µM*	u	5.17µM*	u	u
COc1ccc(-c2nnc3sc(COc4ccc(C)cc4)nn23)cc1	2.3%	-1.4%	0.7%	0.5%	u	-4.8%
O=C(CCCC(=O)c1ccc(F)cc1)c1ccc(F)cc1	2.82µM*	x	u	u	3.01µM*	1µM*
Cc1cccc(Nc2ncccc2C(=O)O)c1C	9.8%	x	16.7%	11.0%	21.3µM*	2.1%
SMILES	NPC1 prom act	SMN2 splice enh	ELG1 DNA repair	ELG1 genotox	FLuc modulator	Rab9 prom act
Cc1ccc(NC(=O)CCN2CC(C)OC(C)C2)cc1 (centres undefined)	-0.4%	x	22.6%	-2.8%	-1.1%	2.1%
CCc1cc2cccc(C)c2nc1SCC(=O)N1CCN(C(=O)c2ccco2)CC1	-0.8%	x	u	-1.2%	-1.1%	11.5%
Cc1ccc(/C=N/NC(=O)Cc2cccn2C)cc1	25.7%	x	u	15.9%	u	u
CCC(C)(C)NC(=O)C(c1ccc(C)cc1)N(Cc1ccco1)C(=O)CCC(=O)Nc1nccs1 (centres undefined)	-1.1%	3.0%	14.7%	-8.1%	0.1%	-2.4%
O=C(CSc1nc(-c2ccccc2)nc2ccccc12)Nc1cccc(C(=O)O)c1	-4.3%	8.2%	-8.2%	3.3%	19µM*	1.6%
Cc1ccc(NC(CC(=O)c2ccccc2)C(=O)O)cc1Cl (centres undefined)	10.1%	x	u	u	2.13µM*	u
COc1ccc(CNC(=O)CCc2c(C)nc3c(c2C)c(=O)n(C)c(=O)n3C)cc1	x	4.3%	x	x	-5.5%	x
CC(C)CCNC(=O)NC(=O)COC(=O)/C=C/c1cc(Br)ccc1F	-3.0%	-3.5%	9.2%	-3.2%	3.5%	-4.4%
Cc1cc(NC(=O)C(C)Oc2ccc(Cl)cc2Cl)no1 (centres undefined)	5.2%	x	u	9.7%	23.9µM*	-2.5%
COc1ccc(-c2cc3ccc(O)c(CN4CCC(C)CC4)c3oc2=O)cc1OC	x	x	x	x	-1.1%	x
Cc1nc2ccc(NC(=O)c3ccco3)cc2s1	u	x	u	u	u	2.82µM*
NC(=O)C1CC(=O)N(c2ccc(OCc3ccc(Cl)cc3)cc2)C1 (centres undefined)	2.82µM*	x	u	u	8.49µM*	2.82µM*
CN(c1ccccc1)S(=O)(=O)c1cccc(NC(=O)c2cccc(C#N)c2)c1	-6.3%	x	u	-2.4%	6.0%	-8.8%
Cc1ccc(NC(=O)c2cc(-c3ccco3)on2)cc1C	14.1%	-8.8%	u	u	2.69µM*	7.1%
COc1ccc(C(=O)O)c(O)c1OC	x	-2.1%	x	x	x	x
Nc1c(Cl)c(Cl)nc(C(=O)N/N=C/c2ccco2)c1Cl	23.6%	x	-14.0%	-1.2%	-2.8%	3.3%
COc1ccc(N(C)S(=O)(=O)c2cccc(C(=O)Nc3cc(OC)ccc3OC)c2)cc1	-1.7%	-24.2%	u	-8.3%	5.9%	-9.9%
Cc1nc(Nc2ccccc2F)c2oc3ccccc3c2n1	19.7%	x	29.3%	4.2%	u	-5.1%
O=C1c2ccccc2C(=O)C1c1ccnc2ccccc12	3.55µM*	0.398µM*	u	u	0.151µM*	0.631µM*
Cc1ccc(Cl)cc1Nc1nc(-c2cccnc2)cs1	3.5%	x	u	-2.8%	u	16.9%
COc1ccccc1Cc1nc2ccccc2nc1SCC(=O)Nc1cccc(Cl)c1C	x	x	x	x	-2.1%	x
COc1cccc(N2CC(NC(=O)C(c3ccccc3)c3ccccc3)CC2=O)c1 (centres undefined)	x	x	x	x	-6.5%	x
